Data taken from PubChem BioAssay.

assay: mitochondrial membrane potential change in A549 cells, profiling panel, cell-based, JC-1 fluorescence, basal, 24 h, 100 nL (AID 1138); details: higher = more signal;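 also: A549 lung adenocarcinoma cells under basal conditions with no added stimulus; test concentration not given here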

In order of rising z-score:
1. COc1ccc(C#Cc2ccc3c(c2)[C@]2(C(=O)N3)[C@H](c3ccc(OCCO)cc3)N3[C@H](c4ccccc4)[C@H](c4ccccc4)OC(=O)[C@H]3[C@@H]2C(=O)O)cc1  -2.54
2. COc1ccc(C#Cc2ccc3c(c2)[C@]2(C(=O)N3)[C@H](C(=O)Nc3nc4ccccc4s3)[C@H]3C(=O)O[C@H](c4ccccc4)[C@H](c4ccccc4)N3[C@@H]2c2ccc(OCCO)cc2)cc1  -2.33
3. NC(=O)NCC#Cc1ccc2c(c1)[C@]1(C(=O)N2)[C@H](C(=O)Nc2nc3ccccc3s2)[C@H]2C(=O)O[C@H](c3ccccc3)[C@H](c3ccccc3)N2[C@@H]1c1ccc(OCCO)cc1  -2.21
4. COCCOC(=O)N1C(=O)[C@@]2(c3cc(C#CCC(C(=O)OC)C(=O)OC)ccc31)[C@H](C(N)=O)[C@H]1C(=O)O[C@H](c3ccccc3)[C@H](c3ccccc3)N1[C@@H]2c1ccc(OCCO)cc1  -1.07
5. COCCOC(=O)N1C(=O)[C@@]2(c3cc(C#CCCO)ccc31)[C@H](C(=O)N1CCc3cc(OC)c(OC)cc3C1)[C@H]1C(=O)O[C@H](c3ccccc3)[C@H](c3ccccc3)N1[C@@H]2c1ccccc1OCCO  -0.976
6. C=CCOC(=O)[C@H]1[C@@H]2C(=O)O[C@@H](c3ccccc3)[C@@H](c3ccccc3)N2[C@@H](c2ccc(OCCOC(=O)[C@@H]3C[C@@H]4C(=O)N[C@@H](CC(C)C)C(=O)N4[C@@H]3c3ccc(O)cc3)cc2)[C@]12C(=O)Nc1ccc(I)cc12  -0.946
7. C=CCNC(=O)[C@@H]1[C@H]2C(=O)O[C@H](c3ccccc3)[C@H](c3ccccc3)N2[C@H](c2ccc(O)cc2)[C@@]12C(=O)Nc1ccc(C#CC3(O)CCCCCC3)cc12  -0.9
8. O=C1NC(=O)C2C1C=CC(C(O)c1cccc(O)c1)N2Nc1ccc(Cl)cc1Cl (stereo not given)  -0.812
9. COCCOC(=O)N1C(=O)[C@@]2(c3cc(C#CC4(O)CCCCCC4)ccc31)[C@H](c1ccccc1OCCO)N1[C@H](c3ccccc3)[C@H](c3ccccc3)OC(=O)[C@H]1[C@@H]2C(=O)N1CCCCCCC1  -0.768
10. CCCC=C(CCC)[C@@H](NS(=O)(=O)c1ccc(Cl)cc1)c1ccccc1  -0.576
11. C=C(COC)C(=O)CC[C@@H](OC(C)=O)c1ccc(OCCO)cc1  -0.576
12. C=C(CCCC)C(=O)CC[C@H](OC(=O)c1cccnc1)c1ccc(CO)o1  -0.555
13. C=CCNC(=O)[C@@H]1[C@H]2C(=O)O[C@H](c3ccccc3)[C@H](c3ccccc3)N2[C@H](c2ccccc2OCCO)[C@@]12C(=O)N(C(=O)OCCOC)c1ccc(C#CCCO)cc12  -0.549
14. C=CCC(OC(C)=O)[C@@H]1[C@@H](N(Cc2cc3ccccc3o2)C(=O)Cc2ccc(OC)cc2)c2cc(OCCCO)ccc2N1C(=O)Cc1ccc(OC)cc1 (stereo not given in full)  -0.411
15. C=CC[C@@]12N=C(c3ccc(OCCCO)cc3)O[C@@H]1c1ccccc1N(Cc1ccccc1)C2=O  -0.379
16. COCCOC(=O)N1C(=O)[C@@]2(c3cc(C#CCC(C(=O)OC)C(=O)OC)ccc31)[C@H](C(=O)N1CCc3cc(OC)c(OC)cc3C1)[C@H]1C(=O)O[C@H](c3ccccc3)[C@H](c3ccccc3)N1[C@@H]2c1ccc(O)cc1  -0.132
17. CCCCN1CC=CC23O[C@@H]4C=CCOC(=O)[C@@H]4[C@H]2C(=O)N(CCO)[C@@H]3C1=O (stereo not given in full)  0.0309
18. CN(C)CCCC[C@@H]1NC(=O)[C@@H]2C[C@H](C(=O)NCc3ccc(F)cc3)[C@H](c3ccc(O)cc3)N2C1=O  0.0539
19. O=C1c2ccccc2[C@@]2(Cc3ccccc3N(Cc3ccccc3)C2=O)[C@H](c2ccc(CO)cc2)N1Cc1ccccc1  0.0926
20. COCCOC(=O)N1C(=O)[C@@]2(c3cc(C#CC4(O)CCCCCC4)ccc31)[C@H](C(=O)NC[C@H](O)c1ccccc1)[C@H]1C(=O)O[C@H](c3ccccc3)[C@H](c3ccccc3)N1[C@@H]2c1ccc(O)cc1  0.139
21. COC(=O)[C@@]1(Cc2ccc(F)cc2)[C@H]2c3cc(C(=O)N(C)C)n(CCN4CCOCC4)c3C[C@H]2CN1C(=O)c1ccccc1  0.147
22. CCOC(=O)C[C@H]1[C@H](OC(=O)c2ccc(-c3ccccc3)cc2)[C@@H](NC(=O)c2ccc3ccccc3c2)c2cc(OCCCO)ccc2N1C(=O)c1ccccc1  0.257
23. [N-]=[N+]=NCc1ccccc1[C@H]1OC(c2ccc(OCCCO)cc2)=N[C@@]1(Cc1ccccc1)C(=O)N1CCOCC1  0.343
24. CCCC[C@H]1OB(O)C[C@H]2C1=C(COC)C[C@H]1C(=O)C=CC(=O)[C@H]12  0.777
25. CN(C)CCCNC(=O)[C@@]1(Cc2ccccc2I)c2ccccc2C(=O)N(Cc2ccccc2)[C@H]1c1ccc(CO)cc1  0.893
26. COC(=O)[C@@]1(Cc2ccc(OC)cc2)[C@H]2c3cc(C(=O)N4CCCC4)n(CCc4ccc(OC)c(Br)c4)c3C[C@H]2CN1C(=O)c1ccccc1  0.914
27. CN(C)CCCC[C@@H]1NC(=O)[C@@H]2C[C@H](C(=O)NCCCCCCNC(=O)CS)[C@H](c3cccc(OCCO)c3)N2C1=O  1.12
28. CCCC[C@@H]1C[C@H]1[C@@H](NC(=O)c1ccc(C(F)(F)F)cc1)c1ccc(C(=O)OC)cc1  1.19
29. COC(=O)[C@@]1(Cc2ccccc2)[C@@H]2[C@@H](CC(=O)[C@H]2CC(=O)C(=O)N(C)C)CN1C(=O)c1ccccc1  1.19
30. Cc1c(NC(=O)/C(C#N)=C/c2ccc(Cl)cc2)c(=O)n(-c2ccccc2)n1C  1.28
31. C=C(/C(=C/C[C@@H](OC(C)=O)c1ccccc1OCCO)c1cc(C(=O)OC)ccc1OC)C(C)C  1.68
32. C=CCC(OC(C)=O)[C@@H]1[C@@H](N(Cc2cc3ccccc3o2)C(=O)c2ccc(-c3ccccc3)cc2)c2cc(OCCCO)ccc2N1C(=O)c1ccc2ccccc2n1 (stereo not given in full)  1.71
33. CCOC(=O)C1=C(C(=O)OCC)N(S(=O)(=O)CC[Si](C)(C)C)[C@H](c2ccccc2)CC1  2.54
34. C=C(CCCC)/C(=C/C[C@H](OC(C)=O)c1cccc(OCCO)c1)c1cc(C(=O)OC)ccc1OC  3.6
35. COC(=O)C1=CC(CCCO)=CC(c2ccc(CN3CCCC3)cc2)N(Cc2sc3ccccc3c2Cl)C=C1C(=O)OC (stereo not given)  4.12
